In the library only some 17% were active in any assay of this set; here they are far more common.
DT40 TDP1 no CPT – qHTS for Inhibitors of human tyrosyl-DNA phosphodiesterase 1 (TDP1): qHTS in cells in absence of CPT | DT40 Tdp1-/- hTDP1 cells, no CPT, ATP luminescence, 48 h | Potency, µM (doses to about 46.2 µM), inactives show top-dose activity change, negative = growth inhibition, actives largely listed as inhibitors | 15% of 420,000 active | AID 686978, 2013; further: on the % scale 0 is the no-effect control and ±100 the full control effect; nearly all actives have a fitted effect of over 55% in size
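Seeded 400 DT40-hTDP1 cells/well (vehicle DMSO, no 20 nM CPT); pinned compounds; ≥48 hr at 37 °C; CellTiter-Glo luminescence as viability measure.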
ClpP mod – qHTS Assay for Activators of ClpP; ATP-dependent Clp protease proteolytic subunit (Bacillus subtilis (strain 168)), P80244; purified B. subtilis ClpP, FRET peptide cleavage, 20 min; Potency, µM (series often up to 57.5 µM), for the others: at the top dose activity change, negative = active; 1.9% of 340,000 active; AID 651965, 2013; active means well fitted falling curve with a large enough effect; inconclusive means small, poorly fitted or top-dose-only effect; inactive means no such curve, though single readings can be large or run the other way; further: the source files actives as falling curves though it sought activators and does not explain the sign; nearly all actives have a fitted effect of over 65% in size
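Purified B. subtilis ClpP, 10 microg/mL final in Tris/HCl pH8 with KCl, BSA, glycerol and Tween-20, cleaved an Abz/nitrotyrosine-quenched decapeptide. Fluorescence (ex 320, em 430) was read at 0 and 20 min at room temperature. Delta was normalized to 5.8 microM ADEP and DMSO/no-enzyme controls.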
TDP1 inh – qHTS Assay for Inhibitors of Tyrosyl-DNA Phosphodiesterase (TDP1); Tyrosyl-DNA phosphodiesterase 1 (Homo sapiens), Q9NUW8; recombinant TDP1, AlphaScreen DNA substrate cleavage; Potency, µM (top dose mostly 130 µM), without a hit: at the highest dose activity change, negative = inhibition, most hits filed as inhibitors; 0.28% of 350,000 active; AID 485290, 2010; further: on the % scale 0 is the no-effect control and ±100 the full control effect; nearly all actives have a fitted effect of over 40% in size
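AlphaScreen read-out: signal falls as enzyme removes the 3' tyrosine-FITC from a 5'-biotinylated DNA oligo (15 nM, 5 min, RT). Enzyme was E. coli-made recombinant Tdp1 at 1 nM, exposed to compound for 15 min beforehand; beads 10 ug/ml, 10 min.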
DT40 TDP1 CPT – qHTS for Inhibitors of human tyrosyl-DNA phosphodiesterase 1 (TDP1): qHTS in cells in presence of CPT. chicken DT40 Tdp1-/-;hTDP1 cells + 20 nM CPT, ATP luminescence, 48 h. Potency, µM (highest dose often 46.2 µM), without a hit: top-dose activity change, negative = growth inhibition, most hits filed as inhibitors. 12% of 420,000 active; further: on the % scale 0 is the no-effect control and ±100 the full control effect; nearly all actives have a fitted effect of over 55% in size
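Chicken DT40 Tdp1-/- cells complemented with human TDP1, 400 cells/well, exposed to compounds plus 20 nM camptothecin for at least 48 h at 37 C; viability read as ATP content by CellTiter-Glo luminescence.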
Active calls of the source: *; ? = inconclusive; · = no result shown; [ ] = dose if it differs, or a comment. Unless noted, the call rests on the fitted dose curve; in most records, active means well fitted curve in the direction sought with a large enough effect; inconclusive means small, poorly fitted or top-dose-only effect, or another doubt; inactive means no such curve, though single readings can be large; an effect the other way counts as inactive or inconclusive. Potency means the concentration at half of the fitted maximal effect.

SMILES	DT40 TDP1 no CPT	ClpP mod	TDP1 inh	DT40 TDP1 CPT
CCN(CC)CCOC(=O)c1ccc(Nc2c3c(nc4ccccc24)CCC3)cc1	18µM*	-19%	5%	?
COc1cccc(CNC(=O)CCn2nc(C)c3c(C)n(-c4ccccc4)nc3c2=O)c1	?	-9%	6%	?
CCOC(=O)C(=CNc1ccc(NC2=NCC(C)S2)cc1)C(=O)OCC (stereo not drawn)	6.5µM*	-6%	8%	9.2µM*
Fc1ccccc1C(c1nnnn1C1CCCC1)N1CCN(Cc2ccccc2)CC1 (stereo not drawn)	12µM*	-1%	2%	21µM*
COc1c(-c2coc3cc4c(cc3c2=O)CC(OC(C)=O)C(C)(C)O4)ccc2c1C=CC(C)(C)O2 (stereo not drawn)	0.92µM*	·	10%[56.1 µM]	1.3µM*
COc1ccc(OC)c2sc(N(Cc3cccnc3)C(C)=O)nc12	1%	-1%	5%	-3%
CCSc1ncc(Cl)c(C(=O)N(Cc2ccccc2)c2ccc(OC)cc2)n1	5.8µM*	-3%	0%	?
Cc1c(CNCCCc2ccccc2)c(C(=O)O)c(C)n1Cc1ccc(Cl)cc1	21µM*	2%	3%	?
C[C@H]1CN([C@@H](C)CO)C(=O)CCCn2nncc2CO[C@@H]1CN(C)Cc1cccc(O)c1	-4%	-1%	·	2%
O=C(CSc1ncccn1)Nc1ccc2c(c1)CCC2	-6%	2%	·	-13%
CCn1c(-c2ccccc2F)nc2cc(NC(C)=O)cc(C(=O)N(C)Cc3c(C)nc4ccccn34)c21	?	·	·	9%
N#Cc1c[nH]n2c(NC3CCCC3)c(-c3ccc(Br)cc3)nc12	23µM*	-6%	9%	18µM*
COc1ccc(NC(=O)c2cc3ccccn3n2)cc1	-6%	-2%	5%	-13%
CN(C)N1C(N)=C(C#N)C(c2ccccc2)C2=C1CC(C)(C)CC2=O (stereo not drawn)	-13%	·	·	0%
Oc1ccccc1Nc1nc(NCC2CCCO2)c2ccccc2n1 (stereo not drawn)	26µM*	3%	5%	16µM*
O=C(CCCN1C(=O)/C(=C\c2ccccc2)SC1=S)Nc1ccc(O)cc1	15µM*	·	4%	?
CN(C)C(=S)Oc1ccccc1C1(C)OCCO1	2%	1%	·	9%
COc1ccc2[nH]cc(CCNc3ccnc(-c4ccccc4C)n3)c2c1	?	·	·	21µM*
Cc1ccccc1-c1cc2nc(Oc3ccc4c(c3)OCO4)n(C)c(=O)c2s1	?	-14%	·	12µM*
CCOc1ccc(NC(=S)Nc2ccc(OC)cc2)cc1	-26%	·	4%	-6%
COc1ccccc1NC(=O)N(C)C[C@@H]1OCc2cnnn2CCCC(=O)N([C@@H](C)CO)C[C@H]1C	-6%	1%	·	-8%
Cc1cc(OC(=O)c2ccccc2Br)cc(=O)n1C	?	6%	-2%	21µM*
COc1ccc(-n2nnnc2-c2cccc(OC)c2)cc1	0.58µM*	0%	0%	0.82µM*
C=CCNC(=O)N1CCC(n2nccc2NC(=O)CCCc2ccccc2)CC1	23%	-4%	-2%	-2%
Cc1cc(OC(C)C(=O)N2CCN(CCc3ccccn3)CC2)ccc1Cl (stereo not drawn)	-25%	0%	-2%	-29%
SMILES	DT40 TDP1 no CPT	ClpP mod	TDP1 inh	DT40 TDP1 CPT
CCOC(=O)c1c(C)oc2nc(C)nc(NCCc3ccc(OC)c(OC)c3)c12	18µM*	0%	-5%	21µM*
O=C(NCc1cccc(Br)c1)C1CC(c2cc(C(F)(F)F)cc(C(F)(F)F)c2)=NO1 (stereo not drawn)	-7%	2%	·	-33%
O=C(N/N=C/c1ccncc1)c1ccc(OCc2ccccc2)cc1	0%	-2%	6%	-25%
O=C(Nc1ccccc1)c1ccccc1N=Cc1cccc(O)c1	?	·	-3%	-26%
COc1ccccc1NC(=O)c1oc2ccccc2c1NC(=O)c1c(F)cccc1F	?	4%	-4%	?
CCNc1ncc2nc(-c3ccc(Cl)cc3)c(=O)n(Cc3ccc(F)cc3)c2n1	-11%	·	·	?

Bioassay records: PubChem BioAssay, National Center for Advancing Translational Sciences (NCATS)
